From PubChem
The list is not random: actives were taken first. Their share in the collection is about 1.8%.
HTR2A ag – mouse Htr2a agonists via beta-arrestin recruitment, primary screen, cell-based, luminescence; CHO-K1 mHTR2A beta-arrestin complementation; percent of 30 µM serotonin response; activation, % at 7.6 µM; 360,000 compounds, 0.66% hits; AID 624169, 2012;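 active = activation above a run cutoff, the mean activation of all tested compounds plus 3 SD, cut at about 14% in these data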;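 note: 0% = plate median of compound wells and 100% = 30 µM serotonin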
Target sequence (P35363 whole entry, looked up): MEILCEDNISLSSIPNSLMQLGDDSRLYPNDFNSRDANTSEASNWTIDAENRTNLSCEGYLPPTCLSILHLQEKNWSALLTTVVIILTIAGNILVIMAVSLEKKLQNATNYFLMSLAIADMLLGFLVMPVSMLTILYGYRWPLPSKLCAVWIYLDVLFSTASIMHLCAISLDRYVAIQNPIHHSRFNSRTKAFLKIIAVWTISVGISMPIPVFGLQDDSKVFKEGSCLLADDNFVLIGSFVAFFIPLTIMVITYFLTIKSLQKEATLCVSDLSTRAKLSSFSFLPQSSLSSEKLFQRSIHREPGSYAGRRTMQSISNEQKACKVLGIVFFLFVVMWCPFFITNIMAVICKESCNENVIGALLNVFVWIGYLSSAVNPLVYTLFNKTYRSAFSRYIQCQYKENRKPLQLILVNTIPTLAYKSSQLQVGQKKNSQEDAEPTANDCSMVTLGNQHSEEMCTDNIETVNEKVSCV
MsrA inhibitor – bovine MsrA enzyme inhibitors, primary screen, biochemical, absorbance, HTS; purified bovine MsrA, absorbance read-out; 360,000 compounds, 0.75% hits; inhibition, % at 15.5 µM; AID 651718, 2012; Methionine sulfoxide reductase A (Bos taurus); in the data active = inhibition above about 4.5%;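 note: 0% = vehicle wells with enzyme and 100% = reference inhibitor wells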
MsrA act – bovine MsrA enzyme activators, primary screen, biochemical, absorbance, HTS; Methionine sulfoxide reductase A (Bos taurus); purified bovine MsrA, absorbance read-out; activation, % at 10.6 µM; 360,000 compounds, 0.3% hits; AID 602163, 2012; in the data active = activation above about 7.5%;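 note: 0% = vehicle and 100% = reference activator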
NPR1 activator – GC-A stimulated cGMP production enhancers – HEK293 GC-A cells, cGMP TR-FRET, EC30 ANP, primary screen; Atrial natriuretic peptide receptor 1 (Homo sapiens), P16066; 0% at EC30 ANP, 100% saturating ANP; activation, % at 10 µM; 370,000 compounds, 0.14% hits; in the data active = activation above about 40%
GC-B act – human GC-B receptor activators, primary screen, HEK293 GC-B cells, cGMP TR-FRET, EC30 CNP. AID 1920062, 2024. 0% at EC30 CNP, 100% saturating CNP. 370,000 compounds, 0.11% hits. activation, % at 10 µM. Atrial natriuretic peptide receptor 2 (Homo sapiens), P20594;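 active = activation at 10 µM reaching about 35% in either raw or pattern-adjusted values, limit read from the data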
An asterisk follows results filed as active; nt = no result given.

SMILES | HTR2A ag | MsrA inhibitor | MsrA act | NPR1 activator | GC-B act
O=C(CN1CCN(c2ncccn2)CC1)NCc1ccc2c(c1)OCO2 | 10 | 0 | -3 | -9 | -4
O=C1CCCN1CCCNc1nc2c(S(=O)(=O)c3ccccc3)nnn2c2ccc(Cl)cc12 | -1 | 0 | 3 | 36 | 48*
COc1ccc(C(=O)N/C(=C\c2cccs2)c2nc3ccccc3[nH]2)cc1OC | 2 | 6.0* | -4 | -5 | 2
O=C(Nc1cccc(NC(=O)c2cc([N+](=O)[O-])ccc2Cl)n1)c1cc([N+](=O)[O-])ccc1Cl | 21* | nt | -6 | nt | nt
C=CCn1c(C)cc(C(=O)Cn2ncc(Cl)c(Cl)c2=O)c1C | 13 | 1 | -8 | 38 | 49*
O=C(COC(=O)c1cc(-c2ccc(Cl)s2)nc2ccccc12)NCc1ccco1 | 8 | 4.6* | -3 | 2 | -9
COc1cc(/C=N/NC(=O)c2ccc(NC(=O)C3CCCCC3)cc2)ccc1O | 3 | 4 | -6 | -4 | 4
Cc1ccc(C)c(NC(=O)[C@@H]2CCCN2S(=O)(=O)c2cccc3cccnc23)c1 | nt | nt | nt | 0 | -3
COC(=O)[C@H]1C[C@@]2(N3CCCC3)c3ccccc3N(C(=O)OC(C)(C)C)[C@H]2N1C(=O)OC(C)(C)C | nt | nt | nt | -31 | -32
Nc1ccccc1-c1nnn(CC(=O)Nc2ccc3c(c2)OCCO3)n1 | 0 | 3 | -1 | 1 | -2
CCOC(=O)C1CCN(C(=O)C(C)(C)NC(=O)Nc2ccc(N(C)C)cc2)CC1 | nt | nt | nt | -5 | -5
O=c1c(Cl)c(Cl)cnn1Cc1ccc(F)cc1 | 6 | 2 | -6 | 6 | 4
Cc1c(-c2cccc(NC(=O)c3ccco3)c2)nc2ncccn12 | 10 | 1 | -5 | 1 | -1
COC(=O)c1cc(/C=C/c2ccccc2)on1 | -3 | 1 | -12 | 59* | 6
Cc1cc(NC(=O)COC(=O)COc2ccc(C(=O)c3ccccc3)cc2)no1 | -2 | 0 | -2 | 64* | -1
COc1ccc(N(CC(=O)N/N=C/c2ccc(N(C)C)cc2)S(=O)(=O)c2ccccc2)cc1 | -5 | 4.6* | -3 | -7 | 6
CCCCCCCCN1C(=O)[C@@H](CC(=O)NCC23CC4CC(CC(C4)C2)C3)C[C@@]2(C(=O)OC)C1=C[C@H](COCc1ccccc1)O[C@@H]2C | nt | nt | nt | 1 | 11
O=C(O)c1cc(C2CC2)nn1-c1ccccc1 | -4 | -1 | 0 | 4 | 2
CCN1CCN(CC(=O)Nc2ccc3c(c2)OCO3)C(=O)C1=O | 23* | 1 | 0 | 0 | 4
COc1ccc(C(=O)Nc2ccccc2-c2nnn(CC(=O)Nc3ccc4c(c3)OCCO4)n2)cc1 | 4 | 0 | 8.5* | -4 | -10
CCOc1ccc(NC(=O)c2ccc3[nH]c(=O)c(=O)[nH]c3c2)cc1 | 8 | 4.6* | -3 | 5 | 1
COc1ccc(C2C3=C(CC(c4ccco4)CC3=O)Nc3ccccc3N2C(C)=O)cc1 (stereo not given) | -2 | 5.3* | -4 | -5 | -10
COc1ccc(Cn2cc(COC(=O)N3CCOCC3)nn2)cc1 | nt | nt | nt | 3 | -2
CCC(=O)N1CCCc2cc(S(=O)(=O)N3CCN(c4ncccn4)CC3)ccc21 | 21* | -1 | -6 | 3 | 1
Cc1ccc(Nc2c(-c3ccccc3O)nc3cnccn23)cc1 | -1 | 2 | -12 | 48* | 17
SMILES | HTR2A ag | MsrA inhibitor | MsrA act | NPR1 activator | GC-B act
CC(C)(C)c1ccc(S(=O)(=O)N2CCN(C(=O)C(=O)c3cccc(C(F)(F)F)c3)CC2)cc1 | nt | 0 | nt | -1 | 8
Nc1c(C(=O)N2CCN(c3ccccc3)CC2)nnn1Cc1ccc(Cl)cc1 | nt | nt | nt | -14 | -12
CC(C)C1S/C(=N/N=C/c2ccco2)NC1=O (stereo not given) | -3 | 4.7* | 0 | 1 | 2
Cn1c(=O)c2c(nc(NCC3CCCO3)n2Cc2cccc(Br)c2)n(C)c1=O (stereo not given) | -2 | 0 | 3 | 32 | 38*
COc1cc(/C=C/C(=O)OC(C)C(=O)Nc2c(C)n(C)n(-c3ccccc3)c2=O)ccc1OCC#N (stereo not given) | 4 | 4.6* | -9 | -1 | 6
Cc1ccc2nc(SCC(=O)Nc3cccc(F)c3)nc(=O)n2c1 | 1 | 5.1* | -4 | 9 | 1
CCN1C(=S)N[C@@H](c2ccccc2)C(C(=O)OC)=C1C | 4 | 1 | -3 | 35 | 46*
Cc1c(CC(=O)NCC(=O)O)c(=O)oc2cc3c(cc12)CCC(C)(C)O3 | -1 | 4.6* | -4 | 1 | -2
Cc1c(/C=N/NC(=O)c2cccnc2)c2ccccc2n1Cc1ccccc1 | -7 | 2 | -2 | 58* | 29
Cc1ccccc1CNC(=O)CN1CCCc2ccccc21 | nt | nt | nt | -5 | -1
O=C(NCC1CCN(C(=O)C(=O)c2cccs2)CC1)c1ccc2c(c1)CCO2 | nt | 1 | nt | -1 | 3
O=C1CCS/C(=N\N=C\c2ccc(Cl)cc2Cl)N1 | 0 | 1 | -4 | 56* | -5
O=C(c1cnn2c(C(F)(F)F)cc(-c3ccc4c(c3)OCO4)nc12)N1CCCCC1 | -3 | 2 | -5 | 44* | 49*
O=C(Cn1ncc2c3ccccc3n(Cc3ccccc3F)c2c1=O)NCC1CCCO1 (stereo not given) | -1 | 1 | -2 | 31 | 36*
CC(O)CN(CC(C)O)c1ccc2c(c1)Cc1cc([N+](=O)[O-])ccc1-2 (stereo not given) | -3 | 1 | 0 | 45* | 27
CS(=O)(=O)c1ccc(OC[C@@H](O)CN2CCC(C(O)(c3ccccc3)c3ccccc3)CC2)cc1 | nt | nt | nt | -15 | -18
CCOc1cc(/C=C2/C(=O)ON=C2C)ccc1OCc1ccccc1 | nt | 1 | nt | 43* | 37*
O=[N+]([O-])c1ncccc1OCCOc1ccc(Cl)cc1Cl | nt | nt | nt | 47* | 1
CCCOc1ccc(-c2nc(CSCC(=O)NC3CC3)c(C)o2)cc1 | nt | nt | nt | 0 | -5
COc1ccc(Cl)cc1S(=O)(=O)N1CCN(C(=O)CSc2nc3ccccc3nc2N2CCCC2)CC1 | nt | nt | nt | -3 | -6
Cc1ccc(NC(=O)c2cc(S(=O)(=O)N(C)C)ccc2N2CCCC2)cc1S(=O)(=O)N(C)C | -8 | 1 | 0 | 37 | 38*
COc1ccc(/C=N/NC(=O)Cn2nnc3ccccc32)cc1OC | -2 | 0 | -1 | 7 | 0
ClCc1nnc(-c2cc3c(s2)CCCC3)o1 | 0 | 1 | -2 | 54* | 2
CCOC(=O)C1=NOC(C(=O)Nc2cc(C)cc(C)c2)(C(=O)C2CC2)C1 (stereo not given) | nt | nt | nt | 1 | -6
